Source: PubChem BioAssay (NCI)
Compounds without any hit were thinned out: in the full panel of roughly 83,000, 20% have a hit.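 Negative percent growth values reflect cell death: -40 means 40% of the cells present at the start died, and -100 means all died.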 Values without a mark were called inactive. The source made the active and inactive calls. How the source made its calls: active means growth percent below 10; inactive means the rest.

Tests used:
Experiment in all cases: NCI-60 one-dose screen, 48 h (100 = growth as untreated, 0 = no growth, -100 = all killed)
Conditions in all cases: 10 µM
NCI-H23 lung = tested on: NCI-H23 lung
NCI-H226 lung = tested on: NCI-H226 lung
NCI-H460 lung = tested on: NCI-H460 lung
HOP-92 NSCLC = tested on: HOP-92 NSCLC
NCI-H522 lung = tested on: NCI-H522 lung
A549/ATCC NSCLC = tested on: A549/ATCC NSCLC
786-0 renal = tested on: 786-0 renal
COLO 205 colon = tested on: COLO 205 colon
DU-145 prostate = tested on: DU-145 prostate
K-562 leukemia = tested on: K-562 leukemia
MALME-3M melanoma = tested on: MALME-3M melanoma
MDA-MB-231 breast = tested on: MDA-MB-231 breast
RXF 393 renal = tested on: RXF 393 renal
SF-268 CNS = tested on: SF-268 CNS
SF-295 CNS = tested on: SF-295 CNS
SF-539 CNS = tested on: SF-539 CNS
UACC-257 melanoma = tested on: UACC-257 melanoma
M14 melanoma = tested on: M14 melanoma
HOP-62 NSCLC = tested on: HOP-62 NSCLC

`COc1cccc(-c2nc3sccn3c2-c2cccc(S(C)(=O)=O)c2)c1` showed a growth (NCI-H23 lung) of 85.4%, a growth (NCI-H226 lung) of 90.1% and a growth (NCI-H460 lung) of 106%. It also gave a growth (HOP-92 NSCLC) of 87.3%, a growth (NCI-H522 lung) of 102% and a growth (A549/ATCC NSCLC) of 102%. For the same compound, the growth (786-0 renal) was 100%, the growth (COLO 205 colon) was 114% and the growth (DU-145 prostate) was 110%. The growth (K-562 leukemia) was 95.5%, the growth (MALME-3M melanoma) was 129% and the growth (MDA-MB-231 breast) was 93.4%. For the same compound, the growth (RXF 393 renal) was 84.1%, the growth (SF-268 CNS) was 100% and the growth (SF-295 CNS) was 94.4%. It also gave a growth (SF-539 CNS) of 94.3%, a growth (UACC-257 melanoma) of 115% and a growth (M14 melanoma) of 119%.

`NS(=O)(=O)c1ccc(N2N=C(c3ccccc3)CCC2=O)cc1` was tested, and the growth (NCI-H23 lung) was 95.4%, the growth (NCI-H226 lung) was 120% and the growth (HOP-62 NSCLC) was 95.8%. It also gave a growth (HOP-92 NSCLC) of 97.7%, a growth (NCI-H522 lung) of 85.7% and a growth (A549/ATCC NSCLC) of 93.6%. The growth (786-0 renal) was 82.7%, the growth (COLO 205 colon) was 156% and the growth (DU-145 prostate) was 182%. It also gave a growth (K-562 leukemia) of 85.1%, a growth (MDA-MB-231 breast) of 112% and a growth (RXF 393 renal) of 110%. For the same compound, the growth (SF-268 CNS) was 176%, the growth (SF-295 CNS) was 99% and the growth (SF-539 CNS) was 102%. The growth (UACC-257 melanoma) was 96.5% and the growth (M14 melanoma) was 100%.

`CCN1CCN(CCC(=O)Nc2cccc(-n3cc(-c4ccncc4)c(-c4ccc(Cl)c(OC)c4)n3)c2)CC1` was tested, and the growth (NCI-H23 lung) was 32.2%, the growth (NCI-H226 lung) was 65% and the growth (NCI-H460 lung) was 6.94% (active). The growth (HOP-92 NSCLC) was 6.07% (active), the growth (NCI-H522 lung) was -23.2% (active) and the growth (A549/ATCC NSCLC) was 8.56% (active). For the same compound, the growth (786-0 renal) was -47.6% (active), the growth (COLO 205 colon) was -69.3% (active) and the growth (DU-145 prostate) was 12.4%. For the same compound, the growth (K-562 leukemia) was -34% (active), the growth (MALME-3M melanoma) was -63.6% (active) and the growth (MDA-MB-231 breast) was 4.87% (active). For the same compound, the growth (RXF 393 renal) was -7.05% (active), the growth (SF-268 CNS) was 35.4% and the growth (SF-295 CNS) was 9.42% (active). The growth (SF-539 CNS) was -51.9% (active), the growth (UACC-257 melanoma) was -85.5% (active) and the growth (M14 melanoma) was -63.4% (active).

In the case of `CC(C)(C)OC(=O)CN1CCc2c(sc3ncnc(N/N=C/c4ccccc4Br)c23)C1`, the growth (NCI-H23 lung) was 80.2%, the growth (NCI-H226 lung) was 83.4% and the growth (HOP-62 NSCLC) was 89%. It also gave a growth (HOP-92 NSCLC) of 73.7%, a growth (NCI-H522 lung) of 53.4% and a growth (A549/ATCC NSCLC) of 77.6%. For the same compound, the growth (786-0 renal) was 77%, the growth (COLO 205 colon) was 62.1% and the growth (DU-145 prostate) was 94.6%. For the same compound, the growth (K-562 leukemia) was 16.6%, the growth (MALME-3M melanoma) was 93.2% and the growth (MDA-MB-231 breast) was 65.5%. The growth (RXF 393 renal) was 70.3%, the growth (SF-268 CNS) was 76.9% and the growth (SF-295 CNS) was 99.2%. The growth (SF-539 CNS) was 84.1%, the growth (UACC-257 melanoma) was 92.7% and the growth (M14 melanoma) was 73.4%.

For `Cc1c(C(N)=O)sc2c1c(=O)n(Cc1ccccc1)c1nnc(-c3ccc(Br)cc3)n21`, the growth (NCI-H23 lung) was 39%, the growth (NCI-H226 lung) was 26.6% and the growth (HOP-62 NSCLC) was 37.7%. The growth (HOP-92 NSCLC) was 43.4%, the growth (NCI-H522 lung) was 47.9% and the growth (A549/ATCC NSCLC) was 10.1%. The growth (786-0 renal) was -15.5% (active), the growth (COLO 205 colon) was 16.8% and the growth (DU-145 prostate) was 31.7%. For the same compound, the growth (MDA-MB-231 breast) was 18.8%, the growth (RXF 393 renal) was 15.9% and the growth (SF-268 CNS) was 29.4%. The growth (SF-295 CNS) was 15.8%, the growth (SF-539 CNS) was 13.1% and the growth (UACC-257 melanoma) was -0.619% (active). The growth (M14 melanoma) was -22.5% (active).

Compound `COc1ccc(-c2nn(-c3cccc(Cl)c3)cc2-c2nc(N)[nH]c(=O)c2C#N)cc1` has a growth (NCI-H23 lung) of 42.7%, a growth (NCI-H226 lung) of 67.3% and a growth (NCI-H460 lung) of 92.2%. The growth (HOP-92 NSCLC) was 71.2%, the growth (NCI-H522 lung) was 49.6% and the growth (A549/ATCC NSCLC) was 85.1%. The growth (786-0 renal) was 57.2%, the growth (COLO 205 colon) was 107% and the growth (DU-145 prostate) was 102%. The growth (K-562 leukemia) was 28.3%, the growth (MALME-3M melanoma) was 37.4% and the growth (MDA-MB-231 breast) was 62.9%. For the same compound, the growth (RXF 393 renal) was 63.4%, the growth (SF-268 CNS) was 68.8% and the growth (SF-295 CNS) was 38.6%. The growth (SF-539 CNS) was 75.6%, the growth (UACC-257 melanoma) was 94% and the growth (M14 melanoma) was 55.8%.

In the case of `COc1ccc(C(=O)c2ccccc2CN2C(=O)c3ccccc3C2=O)cc1`, the growth (NCI-H23 lung) was 91.7%, the growth (NCI-H226 lung) was 102% and the growth (NCI-H460 lung) was 105%. It also gave a growth (HOP-92 NSCLC) of 86.7%, a growth (NCI-H522 lung) of 95.3% and a growth (A549/ATCC NSCLC) of 98.9%. The growth (786-0 renal) was 101%, the growth (COLO 205 colon) was 118% and the growth (DU-145 prostate) was 110%. For the same compound, the growth (K-562 leukemia) was 96.5%, the growth (MALME-3M melanoma) was 98.6% and the growth (MDA-MB-231 breast) was 109%. The growth (RXF 393 renal) was 107%, the growth (SF-268 CNS) was 102% and the growth (SF-295 CNS) was 100%. It also gave a growth (SF-539 CNS) of 108%, a growth (UACC-257 melanoma) of 104% and a growth (M14 melanoma) of 104%.

In the case of `CN(C)c1ncnc2c1nnn2C1OC(CO)C(O)C1O` (configuration not stated), the growth (NCI-H23 lung) was 4.79% (active), the growth (NCI-H226 lung) was 39.9% and the growth (HOP-62 NSCLC) was 32.7%. The growth (HOP-92 NSCLC) was 19.6%, the growth (NCI-H522 lung) was -25.2% (active) and the growth (786-0 renal) was 17.2%. The growth (COLO 205 colon) was -80.9% (active), the growth (DU-145 prostate) was 15.9% and the growth (MALME-3M melanoma) was -10.4% (active). For the same compound, the growth (MDA-MB-231 breast) was 36.5%, the growth (RXF 393 renal) was -2.59% (active) and the growth (SF-268 CNS) was 24.9%. For the same compound, the growth (SF-295 CNS) was 6.4% (active), the growth (SF-539 CNS) was -2.72% (active) and the growth (UACC-257 melanoma) was 11.8%. For the same compound, the growth (M14 melanoma) was -13.2% (active).

Work on `CC(=O)Nc1ccc(S(=O)(=O)c2ccnc3cc(Cl)ccc23)cc1` yielded a growth (NCI-H23 lung) of 68.2%, a growth (NCI-H226 lung) of 78.1% and a growth (HOP-62 NSCLC) of 99.1%. For the same compound, the growth (HOP-92 NSCLC) was 99.8%, the growth (NCI-H522 lung) was 28.1% and the growth (A549/ATCC NSCLC) was 85.3%. The growth (786-0 renal) was 125%, the growth (COLO 205 colon) was 95.3% and the growth (DU-145 prostate) was 53.7%. It also gave a growth (K-562 leukemia) of 78.9%, a growth (MALME-3M melanoma) of 66.5% and a growth (MDA-MB-231 breast) of 88.3%. For the same compound, the growth (RXF 393 renal) was 66.7%, the growth (SF-268 CNS) was 82.8% and the growth (SF-295 CNS) was 97.2%. The growth (SF-539 CNS) was 99.5%, the growth (UACC-257 melanoma) was 64.4% and the growth (M14 melanoma) was 95.3%.
